Most compounds without a hit are left out; they make up all but 2% or so of the library.
GC-B act: GC-B (human) receptor activation; P20594; HEK293-GC-B cells, CNP EC30, cGMP TR-FRET; 0% at EC30 CNP, 100% saturating CNP; activation, % at 10 µM; 370,000 compounds, 0.11% hits; AID 1920062;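 active = activation at 10 µM reaching about 35% in either raw or pattern-adjusted values, limit read from the data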
APOBEC3G inh: APOBEC3G (human) deaminase inhibition. Q9HC16. AID 493012. recombinant A3G, ssDNA deamination FAM/TAMRA fluorescence. 330,000 compounds, 0.28% hits. inhibition, % at 20 µM;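 active = inhibition of at least 40% at 20 µM, with no more than 30% in the related APOBEC3A deaminase screen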;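 also: plate controls were DMSO wells with A3G for no effect and wells lacking A3G enzyme for full effect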
GC-A act: GC-A (human) enzyme activation; activation, % at 10 µM; HEK293 GC-A cells, cGMP TR-FRET, EC30 ANP; 0% at EC30 ANP, 100% saturating ANP; 370,000 compounds, 0.14% hits; P16066; in the data active = activation above about 40%
Neddylation inh: cullin neddylation inhibition | P61081+Q13564 | 360,000 compounds, 0.58% hits | AID 651699 | inhibition, % at 25 µM | TR-FRET cullin neddylation, biochemical; in the data active = inhibition above about 36%
PfGluPho inh: PfG6PD (Plasmodium falciparum) enzyme inhibition. PfGluPho enzyme, NADPH resazurin-diaphorase fluorescence. inhibition, % at 20 µM. 350,000 compounds, 0.78% hits;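 active = inhibition reaching at least a set limit at 20 µM in the primary screen, cut at about 59% in these data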;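 also: 0% = DMSO wells with substrate and 100% = DMSO wells lacking glucose-6-phosphate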
A3A deaminase: human APOBEC3A DNA deaminase inhibition; P31941; recombinant A3A, FAM/TAMRA ssDNA deamination fluorescence; inhibition, % at 20 µM; 330,000 compounds, 0.41% hits; AID 493011;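 active = at least 40% inhibition at 20 µM here, with at most 30% in a related deaminase screen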;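 also: plate controls were A3A with DMSO for no effect and wells lacking A3A enzyme for full effect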
Neddyl conf: cullin neddylation inhibition, confirmation | TR-FRET cullin neddylation biochemical assay | shares compounds with Neddylation inh | calls only at 25 µM | 1,800 compounds, 13% hits; in the data active = inhibition above about 40%;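 also: neddylation substrate is the cullin 1 ring ligase complex with SKP2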
Starred values were filed as active, the others as inactive.

What do the screens show for `Cn1c(SCc2ccc(Cl)cc2)nnc1-c1ccc2nonc2c1`?
GC-B act: -4; APOBEC3G inh: -1; GC-A act: -2; Neddylation inh: 42*; PfGluPho inh: 7; A3A deaminase: 0; Neddyl conf: inactive

What do the screens show for `Cc1ccc(C(=O)Nc2sc3c(c2C(=O)O)CCCC3)o1`?
GC-B act: -7; APOBEC3G inh: -4; GC-A act: -2; Neddylation inh: 51*; PfGluPho inh: 44; A3A deaminase: 3

Results for O=C(Nc1ccc2nsnc2c1)C1CC1 ?
GC-B act: 5; APOBEC3G inh: 0; GC-A act: 2; Neddylation inh: 56*; PfGluPho inh: -2; A3A deaminase: 0; Neddyl conf: active

Results for C=CCn1c(SCC(=O)Nc2c(C)cccc2C)nnc1-c1cnccn1 ?
GC-B act: 0; APOBEC3G inh: -5; GC-A act: -4; Neddylation inh: 4; PfGluPho inh: -4; A3A deaminase: -2

How did COc1ccc2cc3cc(C(=O)NCCc4ccc(OC)c(OC)c4)oc3nc2c1 do in these assays?
GC-B act: 1; APOBEC3G inh: -4; GC-A act: 10; Neddylation inh: 53*; PfGluPho inh: 12; A3A deaminase: -4; Neddyl conf: active

How did Cc1ccc(OC(=O)N(C)C[C@H]2OCc3cn(nn3)CCCC(=O)N([C@@H](C)CO)C[C@@H]2C)cc1 do in these assays?
GC-B act: 1; GC-A act: 1

Results for COc1cccc(/C=N/Nc2ncc(C)c(=O)[nH]2)c1OC ?
GC-B act: -4; APOBEC3G inh: -2; GC-A act: -2; Neddylation inh: 40*; PfGluPho inh: 4; A3A deaminase: 6; Neddyl conf: inactive

How did COc1cc(C=Nn2c(-c3cc(-c4ccccc4)n[nH]3)n[nH]c2=S)ccc1OC(C)=O do in these assays?
GC-B act: -16; GC-A act: -2

What do the screens show for `CC(C)N=Cc1c(O)[nH]c2ccccc12`?
GC-B act: 0; APOBEC3G inh: -7; GC-A act: -1; Neddylation inh: -21; PfGluPho inh: 13; A3A deaminase: -5

What do the screens show for `O=S1(=O)N=C(Oc2cccc3ccccc23)c2ccccc21`?
GC-B act: 5; APOBEC3G inh: -2; GC-A act: 0; Neddylation inh: 42*; PfGluPho inh: 9; A3A deaminase: -2; Neddyl conf: inactive

How did CC(=O)Nc1ccc(NC(=O)COc2ccc(-c3ccc(C#N)cc3)cc2)cc1 do in these assays?
GC-B act: -6; APOBEC3G inh: -3; GC-A act: 3; Neddylation inh: -112; PfGluPho inh: -2; A3A deaminase: -2

Results for COCCn1c(=N)c(S(=O)(=O)c2ccc(Br)cc2)cc2c(=O)n3ccccc3nc21 ?
GC-B act: 1; APOBEC3G inh: -4; GC-A act: 3; Neddylation inh: 53*; PfGluPho inh: -19; A3A deaminase: -1; Neddyl conf: inactive

What do the screens show for `COc1ccccc1-c1c(C)nn2c(N3CCC(C)CC3)cc(C)nc12`?
GC-B act: -6; APOBEC3G inh: -3; GC-A act: -2; Neddylation inh: 38*; PfGluPho inh: 8; A3A deaminase: -6

Results for Cc1ccccc1OC1=NS(=O)(=O)c2ccccc21 ?
GC-B act: 0; APOBEC3G inh: -5; GC-A act: 9; Neddylation inh: 6; PfGluPho inh: -5; A3A deaminase: -2

Results for CCC(NC(=O)c1ccccc1O)c1ccccc1 (stereo unspecified) ?
GC-B act: 4; APOBEC3G inh: -5; GC-A act: -3; Neddylation inh: 49*; PfGluPho inh: -5; A3A deaminase: -4; Neddyl conf: inactive

What do the screens show for `N#CCC[C@H]1CC[C@]2(CCCN(Cc3ccc(Br)cc3)C2)O1`?
GC-B act: -6; GC-A act: -4

How did COc1cc(CNc2ccc(N3CCOCC3)c(C(=O)O)c2)ccc1OCC(N)=O do in these assays?
GC-B act: -1; APOBEC3G inh: -5; GC-A act: 4; Neddylation inh: 42*; PfGluPho inh: -12; A3A deaminase: -3; Neddyl conf: inactive

What do the screens show for `CC(=O)c1ccc(NCCCN2CCC(C(O)(c3ccccc3)c3ccccc3)CC2)cc1`?
GC-B act: -19; GC-A act: -24
